Data reported in PubChem BioAssay (EPA / NIEHS).
Several values for one entry are separate records, joined by “and”; a condition that tells them apart may be missing. Identical values can stand only once. Records with an inconclusive call do not appear. A structure can be active in one record and inactive in another. Activity calls are given as the source filed them. The calls were made as follows, unless noted: active = hit-call score of the fitted dose curve at least 0.9, where 1 is the maximum; inactive = score below 0.9.

Key:
[1] = read-out: Human Leukocyte Antigen - DR isotype (HLADR), HLA-DRA (gene 3122); assay: BSK_3C_HLADR: BioMAP Diversity Plus: 3C Assay for Human Leukocyte Antigen - DR isotype (HLADR) Biomarker Activity (AID 2283019); conditions: primary human endothelial cells (HUVEC); actives raise or lower the signal
Method in brief: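 ELISA readout of surface HLA-DR on human umbilical vein endothelium, taken 24 h after chemical treatment. Gain- and loss-of-signal were both fitted relative to DMSO.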

[2] = read-out: Interleukin-8 (IL8), CXCL8 (gene 3576); assay: BSK_3C_IL8: BioMAP Diversity Plus: 3C Assay for Interleukin-8 (IL8) Biomarker Activity (AID 2283020); conditions: primary human endothelial cells (HUVEC); actives raise or lower the signal
Method in brief: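 Primary human umbilical vein endothelial cells (3C system) were exposed to test chemical for 24 h, then IL-8 was quantified by ELISA. Responses were fitted bidirectionally against DMSO vehicle as baseline.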

[3] = read-out: Monokine induced gamma interferon (MIG), CXCL9 (gene 4283); assay: BSK_3C_MIG: BioMAP Diversity Plus: 3C Assay for Monokine induced gamma interferon (MIG) Biomarker Activity (AID 2283021); conditions: primary human endothelial cells (HUVEC); actives raise or lower the signal
Method in brief: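 Primary human umbilical vein endothelial cells in the 3C system were exposed to chemical for 24 h, after which MIG was quantified by ELISA. Activity was fitted bidirectionally against DMSO as negative control and baseline.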

[4] = BSK_3C_SRB: Viability Assessment in the BioMAP Diversity Plus: 3C Assay (AID 2283023); conditions: primary human endothelial cells (HUVEC);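 also: fitted both ways against DMSO so a hit may be signal rise or drop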
Method in brief: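 Absorbance at 560 nm of sulforhodamine B-stained (0.1%) total protein served as a cytotoxicity readout in human umbilical vein endothelial cells, 24 h after chemical treatment. Signal was fitted bidirectionally relative to DMSO.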

[5] = read-out: Matrix Metallopeptidase 1 (MMP1), MMP1 (gene 4312); assay: BSK_BE3C_MMP1: BioMAP Diversity Plus: BE3C Assay for Matrix Metallopeptidase 1 (MMP1) Biomarker Activity (AID 2283024); conditions: primary human bronchial epithelial cells; actives raise or lower the signal
Method in brief: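 Primary human bronchial epithelial cells were dosed with test chemicals, and MMP1 levels were measured by ELISA 24 h later. Data were fitted bidirectionally against DMSO as the negative control and activity baseline.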

[6] = BSK_3C_Vis: BioMAP Diversity Plus: 3C Assay for Morphology Visualization (AID 2283025); conditions: primary human endothelial cells (HUVEC);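 also: fitted both ways so gain or loss versus DMSO counts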
Method in brief: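 Human umbilical vein endothelial cells in the 3C system were imaged by light microscopy 24 h after chemical dosing to record cell morphology. Activity was fitted bidirectionally against DMSO as negative control and baseline; the endpoint serves as a background control.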

[7] = read-out: Pselectin, SELP (gene 6403); assay: BSK_4H_Pselectin: BioMAP Diversity Plus: 4H Assay for Pselectin Biomarker Activity (AID 2283026); conditions: primary human endothelial cells (HUVEC); actives raise or lower the signal
Method in brief: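 Primary human umbilical vein endothelial cells were exposed to test chemical for 24 h, then cell-surface P-selectin was quantified by ELISA. Activity was fitted bidirectionally against DMSO as negative control and baseline.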

[8] = BSK_4H_SRB: Viability Assessment in the BioMAP Diversity Plus: 4H Assay (AID 2283027); conditions: primary human endothelial cells (HUVEC);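 also: cells exposed to compound for 24 h before staining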;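 as to AC50: curves fitted both ways versus DMSO so AC50 may be loss or gain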
Method in brief: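 Human umbilical vein endothelial cells, 24 h after chemical dosing; total protein measured by 0.1% sulforhodamine B staining after 10% TCA fixation, read at 560 nm. Bidirectional fitting against DMSO.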

[9] = BSK_BE3C_SRB: Viability Assessment in the BioMAP Diversity Plus: BE3C Assay (AID 2283028); conditions: primary human bronchial epithelial cells
Method in brief: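 Cells (human bronchial epithelial, primary) are treated with chemicals, and after 24 h the parallel cultures are fixed in 10% TCA. These are then stained with 0.1% SRB and read at 560 nm. Gain or loss of signal is fitted relative to DMSO.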

[10] = read-out: Thrombomodulin, THBD (gene 7056); assay: BSK_3C_Thrombomodulin: BioMAP Diversity Plus: 3C Assay for Thrombomodulin Biomarker Activity (AID 2283029); conditions: primary human endothelial cells (HUVEC); actives raise or lower the signal
Method in brief: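 Primary human umbilical vein endothelial cells (3C system) were exposed to chemical for 24 h, then thrombomodulin levels were measured by ELISA. Activity was fitted bidirectionally against the DMSO negative control as baseline.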

[11] = read-out: Urokinase-type plasminogen activator receptor (uPAR), PLAUR (gene 5329); assay: BSK_4H_uPAR: BioMAP Diversity Plus: 4H Assay for Urokinase-type plasminogen activator receptor (uPAR) Biomarker Activity (AID 2283030); conditions: primary human endothelial cells (HUVEC); actives raise or lower the signal
Method in brief: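 Cell-surface uPAR ELISA signal, measured 24 h after dosing human umbilical vein endothelial cells, was analyzed with bidirectional fitting relative to DMSO. Parallel SRB staining of total protein tracked overt cytotoxicity.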

[12] = read-out: Vascular endothelial growth factor receptor 2 (Homo sapiens) (UniProt P35968); assay: BSK_4H_VEGFRII: BioMAP Diversity Plus: 4H Assay for Vascular endothelial growth factor receptor 2 (VEGFR2) Biomarker Activity (AID 2283031); conditions: primary human endothelial cells (HUVEC); actives raise or lower the signal;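 as to AC50: cell-surface VEGFR2 protein level quantified by ELISA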
Method in brief: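 ELISA read-out of VEGFRII in primary human umbilical vein endothelium, taken 24 h after chemical treatment. Responses are expressed relative to DMSO, with bidirectional fitting.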

[13] = read-out: Human Leukocyte Antigen - DR isotype (HLADR), HLA-DRA (gene 3122); assay: BSK_BE3C_HLADR: BioMAP Diversity Plus: BE3C Assay for Human Leukocyte Antigen - DR isotype (HLADR) Biomarker Activity (AID 2283032); conditions: primary human bronchial epithelial cells; actives raise or lower the signal
Method in brief: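 Human primary bronchial epithelial cells in the BE3C system were exposed to chemicals for 24 h, after which HLA-DR levels were quantified by ELISA. Activity was fitted bidirectionally, gain or loss of signal, against DMSO as negative control and baseline.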

[14] = read-out: Vascular cell adhesion molecule 1 (VCAM1), VCAM1 (gene 7412); assay: BSK_4H_VCAM1: BioMAP Diversity Plus: 4H Assay for Vascular cell adhesion molecule 1 (VCAM1) Biomarker Activity (AID 2283033); conditions: primary human endothelial cells (HUVEC); actives raise or lower the signal
Method in brief: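 Primary human umbilical vein endothelial cells were exposed to chemicals for 24 h, after which VCAM-1 was quantified by ELISA. Responses were fitted bidirectionally against DMSO as negative control and activity baseline.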

[15] = read-out: Interferon-gamma inducible Protein 10 (IP10), CXCL10 (gene 3627); assay: BSK_BE3C_IP10: BioMAP Diversity Plus: BE3C Assay for Interferon-gamma inducible Protein 10 (IP10) Biomarker Activity (AID 2283034); conditions: primary human bronchial epithelial cells; actives raise or lower the signal
Method in brief: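 Human primary bronchial epithelial cells were exposed to chemicals for 24 hours, after which IP-10 levels were measured by ELISA. Data were fitted bidirectionally against DMSO, which served as the negative control and activity baseline.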

[16] = read-out: Monokine induced gamma interferon (MIG), CXCL9 (gene 4283); assay: BSK_BE3C_MIG: BioMAP Diversity Plus: BE3C Assay for Monokine induced gamma interferon (MIG) Biomarker Activity (AID 2283035); conditions: primary human bronchial epithelial cells; actives raise or lower the signal;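 also: MIG protein measured by ELISA in BE3C cultures after 24 h of dosing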
Method in brief: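 Primary human bronchial epithelial cells treated for 24 h; MIG levels measured by ELISA, fitted bidirectionally versus DMSO. Parallel SRB total-protein staining assessed cytotoxicity.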

[17] = read-out: Transforming growth factor beta 1 (TGFb1), TGFB1 (gene 7040); assay: BSK_BE3C_TGFb1: BioMAP Diversity Plus: BE3C Assay for Transforming growth factor beta 1 (TGFb1) Biomarker Activity (AID 2283036); conditions: primary human bronchial epithelial cells; actives raise or lower the signal
Method in brief: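 Human primary bronchial epithelial cells (BE3C system) were dosed with chemical and TGF-b1 levels measured by ELISA at 24 h. Activity was fitted bidirectionally relative to DMSO negative control as baseline.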

[18] = read-out: Plasminogen activator inhibitor-1 (PAI1), SERPINE1 (gene 5054); assay: BSK_BE3C_PAI1: BioMAP Diversity Plus: BE3C Assay for Plasminogen activator inhibitor-1 (PAI1) Biomarker Activity (AID 2283037); conditions: primary human bronchial epithelial cells; actives raise or lower the signal
Method in brief: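 Human primary bronchial epithelial cells were exposed to chemical for 24 h, then PAI-1 was quantified by ELISA. Activity was fitted bidirectionally relative to the DMSO negative control baseline.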

[19] = read-out: urokinase plasminogen activator (uPA), PLAU (gene 5328); assay: BSK_BE3C_uPA: BioMAP Diversity Plus: BE3C Assay for urokinase plasminogen activator (uPA) Biomarker Activity (AID 2283038); conditions: primary human bronchial epithelial cells; actives raise or lower the signal;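 also: uPA protein level quantified by ELISA in cell cultures; uPA read one day after compound addition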
Method in brief: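 Bronchial epithelial cells (human, primary); chemical 24 h; uPA by ELISA; bidirectional fit vs DMSO. SRB (0.1%, after 10% TCA fixation, 560 nm) in parallel cultures for cytotoxicity.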

[20] = molecular target: human Vitamin D Receptor (VDR), VDR (gene 7421) (UniProt P11473); assay: ATG_VDR_TRANS: Attagene TRANS-FACTORIAL HepG2 Assay for human Vitamin D Receptor (VDR) (AID 2283022; active = hit-call score of the fitted dose curve at least 0.9, where 1 is the maximum)
Method in brief: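 Steps: transfect HepG2 with GAL4-UAS-driven reporter constructs; dose compounds 24 h; isolate RNA, reverse-transcribe, PCR-amplify with 6-FAM-labelled primer extension and HpaI digestion; quantify fragments by capillary electrophoresis relative to DMSO.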

Measured: AC50

human Vitamin D Receptor (VDR), VDR (gene 7421), sequence (P11473 whole entry, looked up, the tested form may be a part): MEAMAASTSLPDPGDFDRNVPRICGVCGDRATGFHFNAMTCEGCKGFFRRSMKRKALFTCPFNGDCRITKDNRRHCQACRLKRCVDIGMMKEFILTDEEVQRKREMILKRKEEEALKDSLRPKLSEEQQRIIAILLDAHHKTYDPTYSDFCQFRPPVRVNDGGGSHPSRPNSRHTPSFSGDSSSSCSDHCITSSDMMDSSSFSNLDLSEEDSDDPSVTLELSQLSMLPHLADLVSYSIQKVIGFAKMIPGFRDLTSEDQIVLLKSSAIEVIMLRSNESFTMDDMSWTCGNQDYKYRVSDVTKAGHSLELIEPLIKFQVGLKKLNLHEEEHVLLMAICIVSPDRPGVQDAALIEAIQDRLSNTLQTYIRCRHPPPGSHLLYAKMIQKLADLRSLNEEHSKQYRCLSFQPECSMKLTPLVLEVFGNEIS

CN(C)C(=O)Cl
not listed: [20]
inactive: all other assays above

CCOP(=S)(OCC)SCSCC
not listed: [20]
inactive: all other assays above

CCCN(CCC)c1c([N+](=O)[O-])cc(C(C)C)cc1[N+](=O)[O-]
active: [1] 28.5 µM | [2] 31.2 µM | [4] 28.9 µM | [8] 32.8 µM | [12] 20 µM | [13] 5.79 µM | [14] 23.2 µM
inactive: all other assays above

FC(F)(F)C(F)(C(F)(F)F)C(F)(F)C(F)(F)CC1CO1 (stereo not given)
inactive: [1] | [2] | [3] | [4] | [5] | [7] | [9] | [10] | [11] | [12] | [13] | [14] | [15] | [16] | [18] | [19]
active: [5] 2.33 µM

CCOc1ccc(C(C)(C)COCc2cccc(Oc3ccccc3)c2)cc1
not listed: [20]
inactive: all other assays above

[N-]=[N+]=[N-]
not listed: [20]
inactive: all other assays above

CCOP(=S)(OCC)SCS(=O)(=O)CC
inactive: all assays above

Cc1cccc(N)c1
not listed: [12]
inactive: all other assays above

CCCCOCCOP(=O)(OCCOCCCC)OCCOCCCC
active: [1] 12.8 µM | [6] 37.5 µM
inactive: all other assays above

COC(=O)C(F)(F)C(F)(F)OC(F)(C(F)(F)F)C(F)(F)OC(F)=C(F)F (stereo not given)
active: [5] 1.48 µM and 2.55 µM
not listed: [4] | [6] | [17]
inactive: all other assays above

CC(C)(C)OOC(C)(C)C
not listed: [20]
inactive: all other assays above

COP(N)(=S)OC
inactive: all assays above

CSC(C)(C)C=NO
not listed: [4] | [8]
inactive: all other assays above

Cc1ccc2c(c1N)C(=O)c1ccccc1C2=O
active: [1] 15 µM | [4] 4.25 µM | [6] 13.6 µM | [13] 5.4 µM
not listed: [20]
inactive: all other assays above
